The values below come from PubChem BioAssay.

Activity calls are given as the source filed them.

Experiment [1] relates to Wnt5a (protein binding on small-molecule microarray). Put plainly: small molecules binding Wnt5a protein – biophysical, small-molecule microarray, 635/667 nm fluorescence, primary screen (AID 1142).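 Also: fluorescence read at 667 nm with signal to noise per printed feature.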 The note with it: 635 nm fluorescence, higher = more signal.
Experiment [2] in a line: ATP-based viability of Huh7 replicon cells – cell-based, CellTiter-Glo luminescence, basal, 48 h, cytotoxicity control for HCV replication inhibitor project, primary screen (AID 1143).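 Also: Huh7 hepatoma cells carrying a hepatitis C replication reporter with no stimulus; test concentration not given here.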 Conditions: higher = more signal, called active from +8 up or from −8 down. Background: Replicon systems follow genome replication, usually without infectious particles.
A short description of experiment [3]: basal CRE-LacZ reporter activity in PC12 – cell-based, unstimulated, primary screen (AID 1145). The note with it: no forskolin, luminescence, 4.5 h, higher = more signal, called active from +8 up or from −8 down.
The nature of experiment [4]: forskolin-driven CRE-LacZ activity in PC12 – cell-based, CRE-LacZ reporter, forskolin-stimulated, primary screen (AID 1146).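 Also: PC12 cells with 6xCRE LacZ reporter stimulated by forskolin 10 µM; beta-galactosidase reporter signal reflecting CREB driven transcription.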 Conditions: luminescence, 4.5 h, higher = more signal, called active from +8 up or from −8 down.
The target of experiment [5] is Streptavidin (Streptomyces avidinii) (UniProt P22629). In words: compounds binding control protein streptavidin – biophysical, small-molecule microarray, 635/667 nm fluorescence, artefact control for SMM compound annotation, primary screen (AID 1147).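 Also: signal reflects streptavidin binding to arrayed compounds as a control protein.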 Conditions: higher = more signal.
Experiment [6] is described as follows: probe aInhba binding on compound microarray – biochemical, small-molecule microarray, 635/667 nm fluorescence, primary screen (AID 1148).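 Also: score merges 667nm spot fluorescence with signal-to-noise for antibody binding to printed compounds.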 The note with it: higher = more signal.
Experiment [7] has as its target Torsin-1A (Homo sapiens) (UniProt O14656). Put plainly: TOR1A wild-type binding on microarray – cell lysate, small-molecule microarray, lysate, 635/667 nm, primary screen (AID 1149). The note with it: COS7 hTOR1A-WT lysate, 635 nm fluorescence, higher = more signal.
For experiment [8] the target is unchanged. Put plainly: torsin A mutant lysate binding on microarrays – cell lysate, small-molecule microarray, COS7 lysate, 635/667 nm fluorescence, primary screen (AID 1150).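 Also: score pools 667 nm emission and signal to noise measuring lysate protein binding.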 Conditions: COS7 hTOR1A mutant lysate, 635 nm fluorescence, higher = more signal.
Experiment [9] concerns Sonic hedgehog protein (Shh). Put plainly: Sonic hedgehog microarray binding compounds – biochemical, small-molecule microarray, 635/667 nm fluorescence, primary screen (AID 1151).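 Also: Shh protein binding to compounds spotted on small-molecule microarray slides; score combines spot fluorescence intensity with signal-to-noise across triplicate slides.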 The note with it: 635 nm fluorescence, higher = more signal.
A short description of experiment [10]: optical density shifts of acrAB sulA E. coli – strain DRC41, OD650, 48 h, E. coli filamentation inducer project, primary screen (AID 1152).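 Also: E. coli MC1000 strain DRC41 lacking acrAB efflux pump and sulA.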 The note with it: higher = more signal, called active from +8 up or from −8 down.
The nature of experiment [11]: probe aLefty1 binding on compound microarray – biochemical, small-molecule microarray, 635/667 nm fluorescence, primary screen (AID 1153).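 Also: score merges spot fluorescence with signal-to-noise ratio from the scanned slide images.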 The note with it: higher = more signal.
Experiment [12] in a line: plasmodial surface anion channel blockers, osmotic lysis – cell-based, P. falciparum Indochina, OD700, 1 h, primary screen (AID 1154). Conditions: P. falciparum Indochina infected RBC osmotic lysis, higher = more signal, called active from +8 up or from −8 down.
Experiment [13] can be described thus: plasmodial surface anion channel blockers, osmotic lysis – cell-based, P. falciparum Indochina, OD700, 2 h, primary screen (AID 1155).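 Also: lysis reports solute entry through the parasite surface anion channel PSAC.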 The note with it: P. falciparum Indochina infected erythrocytes, higher = more signal, called active from +8 up or from −8 down.
Experiment [14] is described as follows: changes in parasitized red cell lysis, either direction – P. falciparum Indochina, OD700, 3 h, PSAC antagonist project, primary screen (AID 1156). Conditions: P. falciparum-infected erythrocytes, osmotic lysis, higher = more signal, called active from +8 up or from −8 down.
The nature of experiment [15]: plasmodial surface anion channel blockers, osmotic lysis – cell-based, P. falciparum Indochina, OD700, 18 h, primary screen (AID 1157). The note with it: P. falciparum Indochina infected erythrocytes, osmotic lysis OD700, 18 h; higher = more signal, called active from +8 up or from −8 down.
Experiment [16] can be described thus: S6 kinase pathway phospho-S6 level changes – cell-based, A549, cytoblot, luminescence, serum-stimulated, primary screen (AID 1158).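 Also: serum-stimulated A549 lung adenocarcinoma cells; signal is phosphorylated S6 detected by cytoblot immunostaining with HRP secondary.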 Conditions: 5 h, higher = more signal.
Experiment [17] concerns the target NADPH oxidase 2 (Homo sapiens) (UniProt P04839). In words: compounds shifting NOX2 Amplex Red fluorescence – cell-based, HEK293-NOX2, PMA-stimulated, NOX inhibitor project, primary screen (AID 1159). Also: test concentration not given here. Conditions: 45 min, higher = more signal, called active from +8 up or from −8 down.
The target in experiment [18] is NADPH oxidase 4 (Homo sapiens) (UniProt Q9NPH5). In words: compounds shifting NOX4 Amplex Red fluorescence – cell-based, HEK293-NOX4, tetracycline-induced, NOX inhibitor project, primary screen (AID 1160). The note with it: HEK293-NOX4, Amplex Red H2O2 fluorescence, 45 min; higher = more signal, called active from +8 up or from −8 down.
The target of experiment [19] is NADPH oxidase 5 (Homo sapiens) (UniProt Q96PH1). In words: compounds shifting NOX5 Amplex Red fluorescence – cell-based, HEK293-NOX5, NOX inhibitor project, primary screen (AID 1161). The note with it: HEK293-NOX5, ionomycin, 45 min, higher = more signal.
Experiment [20] can be described thus: compound effects on lung adenocarcinoma cell viability – A549, calcein-AM fluorescence, 48 h, basal, profiling panel (AID 1162). Also: test concentration not given here. Conditions: higher = more signal.

Sequence of NADPH oxidase 4 (Homo sapiens) (Q9NPH5 whole entry, looked up): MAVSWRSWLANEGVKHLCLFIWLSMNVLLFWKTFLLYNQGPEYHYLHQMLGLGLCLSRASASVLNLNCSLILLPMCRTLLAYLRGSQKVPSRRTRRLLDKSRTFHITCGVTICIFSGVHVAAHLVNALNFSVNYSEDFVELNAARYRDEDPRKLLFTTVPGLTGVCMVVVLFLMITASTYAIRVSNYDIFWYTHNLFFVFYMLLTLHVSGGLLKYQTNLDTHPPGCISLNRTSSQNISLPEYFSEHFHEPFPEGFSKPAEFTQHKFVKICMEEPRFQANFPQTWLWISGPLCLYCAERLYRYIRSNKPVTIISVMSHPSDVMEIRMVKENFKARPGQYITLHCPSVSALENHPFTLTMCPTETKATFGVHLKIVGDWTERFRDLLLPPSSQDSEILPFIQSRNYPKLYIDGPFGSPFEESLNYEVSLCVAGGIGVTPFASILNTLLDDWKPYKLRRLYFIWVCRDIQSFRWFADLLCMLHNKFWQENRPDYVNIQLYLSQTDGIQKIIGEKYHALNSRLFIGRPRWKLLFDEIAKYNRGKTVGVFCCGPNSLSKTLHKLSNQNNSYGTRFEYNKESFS
Sequence of Streptavidin (Streptomyces avidinii) (P22629 whole entry, looked up): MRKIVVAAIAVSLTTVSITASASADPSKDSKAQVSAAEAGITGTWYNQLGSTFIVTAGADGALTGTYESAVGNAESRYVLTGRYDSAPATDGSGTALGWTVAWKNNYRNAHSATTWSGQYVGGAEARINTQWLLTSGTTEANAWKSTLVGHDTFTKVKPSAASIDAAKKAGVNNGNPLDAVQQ
Sequence of Torsin-1A (Homo sapiens) (O14656 whole entry, looked up): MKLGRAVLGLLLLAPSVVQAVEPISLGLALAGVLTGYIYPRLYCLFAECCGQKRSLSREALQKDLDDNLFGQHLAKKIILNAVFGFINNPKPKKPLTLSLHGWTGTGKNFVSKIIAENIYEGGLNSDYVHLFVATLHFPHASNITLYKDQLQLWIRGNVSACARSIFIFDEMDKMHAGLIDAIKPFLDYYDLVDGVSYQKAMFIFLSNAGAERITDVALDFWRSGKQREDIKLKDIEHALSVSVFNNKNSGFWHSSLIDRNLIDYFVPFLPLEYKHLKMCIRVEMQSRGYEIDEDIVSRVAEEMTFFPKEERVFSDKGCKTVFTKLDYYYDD
Sequence of NADPH oxidase 5 (Homo sapiens) (Q96PH1 whole entry, looked up): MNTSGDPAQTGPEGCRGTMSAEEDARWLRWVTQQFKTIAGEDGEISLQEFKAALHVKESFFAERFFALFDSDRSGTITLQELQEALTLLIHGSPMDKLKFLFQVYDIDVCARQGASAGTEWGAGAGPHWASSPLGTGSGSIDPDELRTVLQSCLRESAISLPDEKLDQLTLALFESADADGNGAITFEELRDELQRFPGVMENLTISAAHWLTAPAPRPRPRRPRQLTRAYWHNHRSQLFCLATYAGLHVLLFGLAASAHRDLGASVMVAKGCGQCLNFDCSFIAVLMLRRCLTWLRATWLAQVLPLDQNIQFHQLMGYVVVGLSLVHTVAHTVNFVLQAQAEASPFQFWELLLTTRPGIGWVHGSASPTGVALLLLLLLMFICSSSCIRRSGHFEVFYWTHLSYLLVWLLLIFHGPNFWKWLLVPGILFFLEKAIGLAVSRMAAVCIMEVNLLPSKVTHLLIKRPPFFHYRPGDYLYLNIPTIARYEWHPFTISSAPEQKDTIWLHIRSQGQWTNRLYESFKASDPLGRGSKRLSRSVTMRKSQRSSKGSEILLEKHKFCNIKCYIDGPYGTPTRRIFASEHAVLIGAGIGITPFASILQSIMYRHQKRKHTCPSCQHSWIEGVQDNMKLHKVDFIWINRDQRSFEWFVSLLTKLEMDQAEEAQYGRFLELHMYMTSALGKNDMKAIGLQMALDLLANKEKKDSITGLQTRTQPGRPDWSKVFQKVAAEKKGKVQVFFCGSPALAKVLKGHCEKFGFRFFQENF
Sequence of NADPH oxidase 2 (Homo sapiens) (P04839 whole entry, looked up): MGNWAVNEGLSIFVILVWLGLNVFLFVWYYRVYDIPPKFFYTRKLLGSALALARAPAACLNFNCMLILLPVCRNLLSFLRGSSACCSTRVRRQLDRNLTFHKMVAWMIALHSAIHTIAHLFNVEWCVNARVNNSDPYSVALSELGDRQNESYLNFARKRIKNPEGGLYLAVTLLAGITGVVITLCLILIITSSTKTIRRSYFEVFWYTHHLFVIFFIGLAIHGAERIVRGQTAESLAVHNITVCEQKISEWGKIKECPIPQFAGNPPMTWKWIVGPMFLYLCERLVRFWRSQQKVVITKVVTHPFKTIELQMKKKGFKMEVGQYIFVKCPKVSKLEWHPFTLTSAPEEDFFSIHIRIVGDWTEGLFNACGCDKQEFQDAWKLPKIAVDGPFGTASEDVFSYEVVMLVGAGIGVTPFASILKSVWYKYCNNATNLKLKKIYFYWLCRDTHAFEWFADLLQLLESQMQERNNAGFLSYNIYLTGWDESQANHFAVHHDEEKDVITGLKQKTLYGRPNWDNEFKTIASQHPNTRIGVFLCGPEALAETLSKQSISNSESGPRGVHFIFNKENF

Turning to `C=CCNC(=O)[C@@H]1[C@H]2C(=O)O[C@H](c3ccccc3)[C@H](c3ccccc3)N2[C@H](c2ccc(O)cc2)[C@@]12C(=O)N(C(=O)OCCOC)c1ccc(C#Cc3ccc(OC)cc3)cc12`, the composite z-score turned out to be 0.334 in experiment [1]; 0.256 in experiment [5]; 0.0627 in experiment [6]; 0.808 in experiment [7]; 0.54 in experiment [8]; 1.06 in [9]. For the same compound, the composite z-score in experiment [11] is -0.0222. Also, the z-score was -2.94 (inactive) in experiment [2]; -0.203 (inactive) in [3]; 0.417 (inactive) in experiment [4]; 1.58 (inactive) in experiment [10]; 2.52 (inactive) in experiment [12]; 1.19 (inactive) in experiment [13]. The z-score in experiment [14] was -0.264 (inactive); in experiment [15] it was 0.804 (inactive); in experiment [16], -0.0456; in [17] it was 0.957 (inactive); in experiment [18], -0.276 (inactive); in experiment [19] it was 1.9. Moreover, the z-score in experiment [20] was -0.413.
As for `[N-]=[N+]=NCc1ccccc1C[C@@]1(C(=O)NCc2ccccc2)N=C(c2ccc(OCCCO)cc2)O[C@@H]1c1ccccc1`, the composite z-score in [1] is 0.238; in [5] it was 0.229; in experiment [6] it was -0.025; in experiment [7], 0.0526; in [8] it was 1.48; in experiment [9], -0.353. Besides, the composite z-score in [11] turned out to be 0.277. Further, the z-score in [2] is -5.27 (inactive); in experiment [3], 0.596 (inactive); in experiment [4], -0.942 (inactive); in experiment [10], 1.75 (inactive); in experiment [12] it was 21 (active); in [13], 5.58 (inactive). The z-score was 1.81 (inactive) in experiment [14]; -0.217 (inactive) in experiment [15]; 0.969 in experiment [16]; 1.2 (inactive) in experiment [17]; 0.964 (inactive) in experiment [18]; 0.0832 in experiment [19]. For the same compound, the z-score in experiment [20] is -2.22.
As for `CCCCCN1CC=CC23O[C@@H]4/C=C\CCC(C)OC(=O)C4[C@H]2C(=O)N(CCO)[C@@H]3C1=O` (stereo not given in full), the composite z-score in experiment [1] was -0.376; in experiment [5], -0.877; in experiment [6], -0.233; in experiment [7], 0.615; in [8], 0.816; in experiment [9] it was -0.542. Besides, the composite z-score in experiment [11] is -0.147. For the same compound, the z-score in [2] is -0.989 (inactive); in [3], 1.02 (inactive); in experiment [4] it was -1.06 (inactive); in experiment [10], 2.08 (inactive); in [12], 2.04 (inactive); in experiment [13], 0.402 (inactive). Moreover, the z-score was 0.944 (inactive) in experiment [14]; 0.0613 (inactive) in experiment [15]; 0.0564 in experiment [16]; 1.88 (inactive) in [17]; -0.354 (inactive) in [18]; 2.5 in experiment [19]. For the same compound, in experiment [20], the z-score was 0.414.
`CC(C)C[C@@H]1NC(=O)[C@@H]2C[C@H](C(=O)NCCCCCNC(=O)CS)[C@H](c3cccc(OCCO)c3)N2C1=O`: the composite z-score in [1] is 0.257; in experiment [5] it was 0.811; in experiment [6] it was 0.0207; in experiment [7] it was 1.31; in experiment [8], 0.824; in experiment [9], 2.03. The compound further gave a composite z-score in experiment [11] of 0.348. Moreover, the z-score in experiment [2] was -1.59 (inactive); in [3] it was 0.147 (inactive); in experiment [4] it was -1.09 (inactive); in experiment [10] it was 1.8 (inactive); in experiment [12] it was 3.21 (inactive); in experiment [13] it was -0.422 (inactive). The z-score in [14] is -1.74 (inactive); in [15], -1.93 (inactive); in experiment [16], 0.955; in [17], 2.24 (inactive); in [18], 0.84 (inactive); in [19], 0.00283. Besides, the z-score in experiment [20] was 0.221.
